S-ASM inh: human S-ASM enzyme inhibition; P17405; placental ASM, HMU-PC fluorogenic substrate, 60 min; actives 0.006% (n = 340,000); Potency, µM (series often up to 57.5 µM), without a hit: at the top dose activity change, negative = inhibition, usual class: inhibitors; also: potency is read from the fitted curve at half-maximal effect
Target sequence (P17405 47-631 limits assumed): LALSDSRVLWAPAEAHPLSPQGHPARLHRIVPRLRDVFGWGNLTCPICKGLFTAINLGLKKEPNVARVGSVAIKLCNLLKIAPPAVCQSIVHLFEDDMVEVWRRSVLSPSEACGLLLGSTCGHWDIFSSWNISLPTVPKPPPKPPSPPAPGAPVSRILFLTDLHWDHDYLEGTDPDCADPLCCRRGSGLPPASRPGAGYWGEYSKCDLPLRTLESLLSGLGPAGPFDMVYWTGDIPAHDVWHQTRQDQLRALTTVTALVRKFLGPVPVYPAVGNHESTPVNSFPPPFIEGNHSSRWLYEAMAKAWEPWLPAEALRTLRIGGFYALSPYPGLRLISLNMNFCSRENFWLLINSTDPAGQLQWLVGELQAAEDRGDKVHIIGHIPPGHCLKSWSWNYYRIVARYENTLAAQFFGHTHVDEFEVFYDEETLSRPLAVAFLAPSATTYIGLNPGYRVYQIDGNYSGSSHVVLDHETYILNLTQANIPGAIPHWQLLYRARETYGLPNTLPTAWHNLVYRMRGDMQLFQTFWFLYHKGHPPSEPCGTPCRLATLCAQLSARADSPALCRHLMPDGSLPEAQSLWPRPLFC
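Steps: dispense placental human ASM, pin compound, wait 10 min at room temperature, add HMU-PC0 substrate at 9 uM final, incubate 60 min at 37 °C, add stop solution raising pH to 10, read fluorescence.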
IL1B secr inh: inflammasome signaling inhibition, IL-1 beta readout | AID 743279 | THP-1 LPS/ATP IL-1B secretion, AlphaLISA, 16 h; hits give low values | activity change, % at 57.5 µM | actives 4.7% (n = 360,000); in the data active = activity change below about -50%; inconclusive = mostly about -30% to -49%; also: % is scaled to controls: 0 for no effect and ±100 for the full control effect
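Secreted IL-1B measured by AlphaLISA bead assay after 16 h compound exposure of THP-1 cells; compounds (final up to 57.5 uM) added 1 h before LPS (250 ng/mL) and ATP (1.25 mM) stimulation; lower signal means less secretion.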
TDP1 cell noCPT: qHTS for Inhibitors of human tyrosyl-DNA phosphodiesterase 1 (TDP1): qHTS in cells in absence of CPT. actives 15% (n = 420,000). DT40 Tdp1-/- hTDP1 cells, no CPT, ATP luminescence, 48 h. AID 686978, 2013. Potency, µM (top dose mostly 46.2 µM), without a hit: at the highest dose activity change, negative = growth inhibition, most hits filed as inhibitors; also: potency is read from the fitted curve at half-maximal effect; % is scaled to controls: 0 for no effect and ±100 for the full control effect; nearly all actives have a fitted effect of over 55% in size
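Camptothecin absent (DMSO only). Human TDP1-complemented DT40 knockout cells, 400 cells/well, 37 °C for minimum 48 hr; ATP measured via CellTiter-Glo, 30 min dark incubation, luminescence.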
TDP1 cell CPT: growth inhibition of DT40 Tdp1-/-;hTDP1 cells with camptothecin (screen for TDP1 inhibitors); chicken DT40 Tdp1-/-;hTDP1 cells + 20 nM CPT, ATP luminescence, 48 h; Potency, µM (doses to about 46.2 µM), without a hit: at the highest dose activity change, negative = growth inhibition, usual class: inhibitors; actives 12% (n = 420,000); AID 686979; also: potency is read from the fitted curve at half-maximal effect; % is scaled to controls: 0 for no effect and ±100 for the full control effect; nearly all actives have a fitted effect of over 55% in size
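Chicken DT40 Tdp1-/- cells stably complemented with human TDP1 were seeded at 400 cells/well in medium containing 20 nM camptothecin, exposed to pin-transferred compounds, and grown at 37 °C for at least 48 hr. Viability was read as ATP luminescence.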
HepG2 viability: counter-screen for TGF-b inhibitors: cytotoxicity in HepG2 cells. HepG2 CAGA-GFP viability, ATP luminescence, 18 h. AID 588856. actives 0.76% (n = 410,000). Potency, µM (series often up to 46.1 µM), for inactives: at the highest dose activity change, negative = cytotoxicity, usual class: cytotoxic; also: potency is read from the fitted curve at half-maximal effect
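CellTiter-Glo luminescence gave cytotoxicity after 18 hours at 37 degrees C. The cells were HepG2 CAGA-GFP in 1% FBS DMEM, stimulated with 500 pg/mL TGF-beta after compound addition. %Activity was normalised to no-cell wells (complete cell-killing) and DMSO (no toxicity), and curves were fitted and classified.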
TGFb inhibitor: blocks TGF-b signaling; HepG2 CAGA-GFP TGF-b/SMAD3 reporter, GFP fluorescence, 18 h; TGF-beta stimulated, 500 pg/mL final; Potency, µM (highest dose often 46.1 µM), for the others: top-dose activity, negative = inhibition, most hits filed as inhibitors; actives 1.2% (n = 410,000); also: potency is read from the fitted curve at half-maximal effect; % is scaled to controls: 0 for no effect and ±100 for the full control effect; nearly all actives have a fitted effect of over 65% in size
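TGF-beta reporter screen: HEPG2 CAGA-GFP, 1% FBS, 500 pg/mL TGF-beta final, 18 h; per-cell GFP summed per well; curves fitted and categorized by class.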
* hit, by the source's call; i = inactive; ? = inconclusive; nt = no result shown; ! = a repeat was not active; [ ] = remark or other dose. Compounds with a hit are over-represented: about 19% of the library has one in this group of screens. Unless noted, calls follow the shape of the dose curve; as a rule, active = well fitted curve in the direction sought with a large enough effect; inconclusive = small, poorly fitted or top-dose-only effect, or another doubt; inactive = no such curve, though single readings can be large; an effect the other way counts as inactive or inconclusive.

SMILES	S-ASM inh	IL1B secr inh	TDP1 cell noCPT	TDP1 cell CPT	HepG2 viability	TGFb inhibitor
CCc1cccc(C)c1NC(=O)C1CCN(S(=O)(=O)c2cc(Br)cc3c2N(C(C)=O)CC3)CC1	nt	nt	2%	17%	2%	12%
O=C1Nc2cc(C(=O)N3CCOCC3)ccc2S/C1=C\c1ccccc1	1%	-24	23µM*	?	-21%	-23%
O=C(N=C1SC2CS(=O)(=O)CC2N1c1cc(Cl)ccc1Cl)C1CCCO1 (configuration not stated)	0%	10	7%	1%	-38%	-3%
Oc1cccc2ccc(Nc3ccccn3)nc12	4%	-110*	3.7µM*	1.6µM*	5.6µM*	?
CCOc1cc(N2CCOCC2)c(OCC)cc1NC(=O)Cn1cnnn1	2%	-4	17%	-13%	-1%	-4%
Cc1c(C(=O)N2CCCC2)c(S(=O)(=O)NCCc2ccccc2)c(C)n1C	3%	3	2%	-8%	4%	4%
CCOC(=O)Cn1cccc1-c1nc(-c2ccc(OC)cc2)c(-c2ccc(OC)cc2)s1	nt	nt	1%	5%	nt	nt
Cc1ccccc1NC(=O)c1cc2sccc2n1Cc1ccc(F)cc1	nt	nt	26µM*	?	-12%	20%
COc1cccc(-c2nc3c(c(SCC(=O)N4CCOCC4)n2)Cc2c(CO)cnc(C)c2O3)c1	-3%	-14	4.1µM*	21µM*	-12%	4%
Cc1ccccc1C(=O)Nc1ccc2c(c1)CCCN2C(=O)c1cccs1	-5%	?	?	18µM*	-80%	2%
O=c1c(Cl)c(N2CCCCC2)cnn1-c1nc2ccccc2[nH]1	0%	-15	21µM*	?	-41%	-1%
O=C(CSc1ccc2ccccc2c1)Nc1nc2ccccc2[nH]1	-1%	26	?	-30%	-29%	-20%
NC(=O)C1=C[C@@H](c2csc3ccccc23)C[C@@H](OCCCCO)O1	0%	5	-19%	-3%	-6%	-11%
Cc1cc(NC(=O)C(C)SCC(=O)Nc2cc(C(F)(F)F)ccc2N2CCOCC2)no1 (configuration not stated)	-5%	0	?	10%	-4%	-14%
COc1cc2nc(SCC(=O)Nc3cccc(C)c3)n3nc(CCn4c(C)nc5ccccc54)nc3c2cc1OC	nt	nt	2.6µM*	2.6µM*	-17%	-7%
Cc1ccc(C(=O)N/N=C/C=C/c2ccccc2)cc1	2%	-21	-9%	-5%	-16%	-4%
COc1ccc(C(C)(O)c2nc(-c3ccccc3C)cs2)cc1 (configuration not stated)	nt	65	5.8µM*	6.5µM*	-17%	?
CCc1cc(/C(Cc2csc(C)n2)=N/O)c(O)cc1O	-7%	-7	23µM*	?	6%	?
CCOC(=O)c1ccc(NC(=S)Nc2ccc(Cl)cn2)cc1	-2%	0	-26%	?	-4%	-24%
O=C(C1CCCN(S(=O)(=O)c2cccc3nsnc23)C1)N1CCc2ccccc2C1 (configuration not stated)	-6%	?	23µM*	?	-17%	-27%
CC(NC(=O)CSc1ccccc1)c1ccccc1 (configuration not stated)	-1%	45	3%	-1%	3%	-2%
CCC(=O)N1CCN(c2nnc(-c3ccccc3)c3ccccc23)CC1	-4%	-13	-22%	-3%	2%	0%
CCCCn1c(N)c(N(CC(C)C)C(=O)C2CCN(S(=O)(=O)c3ccc(F)cc3)CC2)c(=O)[nH]c1=O	4%	i	4%	5%	0%	16%
Cc1ncc(CO)c(/C=N/NC(=S)Nc2ccc(F)cc2)c1O	84%	50	10µM*	16µM*	-28%	-15%
Cc1ccc(S(=O)(=O)N(C)C[C@@H]2OCc3cnnn3CCCC(=O)N([C@@H](C)CO)C[C@@H]2C)cc1	nt	-16	-20%	-1%	-46%	-7%
SMILES	S-ASM inh	IL1B secr inh	TDP1 cell noCPT	TDP1 cell CPT	HepG2 viability	TGFb inhibitor
C=CCN1C(=O)C(Cc2ccc(OC)cc2)S/C1=N/N=C/c1ccco1 (configuration not stated)	-9%	0	-21%	3%	-2%	-7%
O=S(=O)(c1ccccc1)c1nnn2c1nc(NC1CCCCCC1)c1sccc12	nt	nt	-17%	-24%	3%	18%
CCOC(=O)C1=C(C)N(C)C(C)=C(C(=O)OCC)C1c1ccc(C(=O)OC)cc1	-7%	?	15µM*	?	-14%	0%
COc1ccc(CN2C(=O)c3ccccc3C(/C=N\OCc3ccc(C)cc3)C2=O)cc1 (configuration not stated)	40%	26	21µM*	21µM*	-3%	-19%
C(=C\c1ccnc2ccccc12)/c1ccc(N2CCOCC2)cc1	nt	nt	1.3µM*	1.8µM*	-6%	-22%
Cc1cccc(Cc2c(C)nc3nc(SCc4cccc(F)c4)nn3c2C)c1	nt	nt	?	21µM*	-8%	?
Cc1ccccc1NC(=S)NCCc1c[nH]c2ccccc12	1%	-9	?	-13%	-16%	?
O=C(Cc1ccc(S(=O)(=O)N2CCOCC2)s1)N1CCN(S(=O)(=O)c2cccc(F)c2)CC1	-2%	-9	-10%	?	-11%	-2%
COc1cccc(C2=NS(=O)(=O)N(C)C(C(=O)Nc3ccccc3SC)=C2)c1	nt	nt	?	16µM*	-27%	-10%
Cc1cccc(N(C(=O)c2snc(C(N)=O)c2N)C(C(=O)NCC2CCCO2)c2c[nH]c3ccccc23)c1 (configuration not stated)	117%	?	?	?	1%	6%
CCCCCCSc1cccc(-c2nc3cc(C)ccn3c2NCc2ccccc2)c1	139%	-84*!	13µM*	13µM*	-38%	?
COC(=O)C(C(=O)OC)c1ccccc1NS(=O)(=O)c1c(C)cc(C)cc1C	nt	34	21µM*	16µM*	nt	nt

Screening data from PubChem BioAssay.
